Most compounds without a hit are left out; they make up all but 4.1% or so of the library.
DAX1 inh-1 = inhibitors of human orphan nuclear receptor DAX1 (NR0B1); HEK293 Gal4-DAX1 luciferase reporter, luminescence; inhibition, % at 6.75 µM; actives 0.99% (n = 340,000); AID 504766;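 active = inhibition above the mean over all tested compounds plus 3 SD, cut at about 4.2% in these data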;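 also: 0% = DAX1-transfected cells with DMSO and 100% = empty-vector control cells with DMSO; inhibition shows as a rise in luminescence from relieved DAX1 repression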
Target sequence (P51843 207-470 limits assumed): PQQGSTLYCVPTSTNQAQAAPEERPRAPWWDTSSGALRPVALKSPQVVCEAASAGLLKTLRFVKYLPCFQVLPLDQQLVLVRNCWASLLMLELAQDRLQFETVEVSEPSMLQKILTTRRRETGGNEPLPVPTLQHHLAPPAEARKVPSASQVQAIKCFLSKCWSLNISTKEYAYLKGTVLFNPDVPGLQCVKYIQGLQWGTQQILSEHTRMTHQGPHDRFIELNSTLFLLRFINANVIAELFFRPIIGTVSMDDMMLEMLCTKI
ssDAF12 agonist = activators of S. stercoralis DAF-12 nuclear receptor. HEK293 ssDAF-12/GRIP1 lit1-tk-luc reporter, luminescence; % of 3 µM dafachronic acid response. activation, % at 6.8 µM. actives 1% (n = 370,000). AID 652126;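 active = activation above the mean over all tested compounds plus 3 SD, cut at about 0.9% in these data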;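 also: 0% = DMSO-only wells and 100% = 3 µM delta7-dafachronic acid wells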
hcDAF-12 act = activates DAF-12 receptor from parasite H. contortus. HEK293 hcDAF-12 lit1-tk-luc reporter, luminescence; 0% DMSO, 100% Δ7-dafachronic acid. actives 1.4% (n = 370,000). activation, % at 6.8 µM;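 active = activation above the mean of all tested compounds plus 3 SD, cut at about 5.5% in these data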;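 also: 100% = response to 3 µM Δ7-dafachronic acid high control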
hgDAF-12 ag = activates the H. glycines DAF-12 receptor ligand-binding domain | HEK293 GAL4-hgDAF12 UAS-luciferase reporter, agonist luminescence; normalized to butyrate control | activation, % at 6.8 µM | actives 1.8% (n = 370,000) | AID 687014;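 active = activation above a cutoff set at the mean of all screened compounds plus 3 SD, cut at about 10% in these data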;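 also: 0% = DMSO wells and 100% = sodium butyrate wells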
DAX1 inh-2 = inhibitors of DAX1 repression of SF-1 activated StAR promoter; actives 1.1% (n = 370,000); AID 652010; HEK293T StAR-luciferase reporter, SF-1/DAX-1 repression relief; inhibition, % at 6.8 µM;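 active = inhibition above the mean over all tested compounds plus 3 SD, cut at about 3.6% in these data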;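 also: 0% = DAX-1 cells with DMSO and 100% = cells lacking DAX-1 with DMSO; higher inhibition means more luminescence from relief of DAX-1 repression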
* = called active by the depositor; . = no result given.

SMILES	DAX1 inh-1	ssDAF12 agonist	hcDAF-12 act	hgDAF-12 ag	DAX1 inh-2
N#CCCn1nc(-c2ccccc2)c2ccccc2c1=O	5.0*	-2	-1	-1	0
COc1ccc(S[C@]2(C(=O)N3CCCC3)CC(=O)N(c3ccsc3)[C@@H]2c2ccc(OC)cc2)cc1	.	-1	-2	-1	-2
O=C(NC1CCCCCCC1)c1ccc(F)cc1	2	0	4	11*	2
CCOC(=O)c1[nH]c2ccccc2c1NC(=S)Nc1cccc(C)c1C	2	0	6.2*	0	1
COc1cc(NS(=O)(=O)c2ccc3c(c2)C(C)(C)C(=O)N3C)cc(OC)c1	5.0*	-1	-1	-3	0
COC(=O)C1=C(C)N(Cc2ccc(C(F)(F)F)cc2)C(=NCc2cc(OC)c(OC)c(OC)c2)NC1c1cccc(Cl)c1 (configuration not stated)	.	-1	0	0	0
CN(C(=O)c1cccc(NC(=O)Cc2ccc(NC(=O)C3CCCN(C(=O)C4CCC4)C3)cc2)c1)C1CCC1 (configuration not stated)	-1	1.3*	-2	-2	-1
CCOC(=O)NC1(NCC(C)C)Oc2ccccc2O1	4.4*	-1	0	-1	0
O=C(NCc1ccc(C(=O)NC2CCCC2)cc1)c1cccc(Br)c1	.	0	-2	-2	0
Cc1cc(C(=O)Nc2ccc3[nH]ccc3c2)no1	2	0	3	11*	1
Cc1cccc(N2CCN(C(=O)c3ccccc3NC(=O)C3CC=CCC3C(=O)O)CC2)c1 (configuration not stated)	4.4*	-1	1	0	0
COC(=O)C1CN(Cc2cn(Cc3ccc(C)cc3)nn2)CCS(=O)(=O)N1Cc1ccc(OC)cc1 (configuration not stated)	.	-1	-4	3	-1
Cc1noc(C)c1NC(=O)N(C)C[C@H]1OCCCC[C@@H](C)Oc2ccc(NC(=O)c3ccccc3)cc2C(=O)N([C@H](C)CO)C[C@@H]1C	1	-1	-1	0	0
CC(C)(C)c1ccc(C(=O)NC(=S)N2CCCC2)cc1	1	1.8*	4	3	1
CCc1nc(SCC(=O)Nc2cc(C)on2)c2c(C)c(C)sc2n1	5.7*	0	-2	-1	0
CCOC(=O)[C@@]12CN(C(=O)OC(C)(C)C)CC=C1N(Cc1ccc(OC)cc1)C(=O)[C@H]2CC(=O)NCCCCc1ccccc1	.	-2	-3	-1	0
Cc1ccc(-n2nc(C)c3c(C)cc(=O)[nH]c32)cc1	1	3.5*	4	4	1
N#Cc1cc2cc3c(cc2nc1SCC(=O)N1CCOCC1)OCO3	6.6*	-1	4	7	1
CC(C)C1NC(=S)N(C2CCCCC2)C1=O (configuration not stated)	0	1.2*	-1	2	0
COc1ccc(C(=O)Nn2c(SCc3cccc([N+](=O)[O-])c3)nc3ccccc3c2=O)cc1	-1	-2	1	0	1
CC(=O)N1CCN(c2ccc(NC(=O)c3cc4ccccc4o3)cc2)CC1	-1	-2	-2	-1	0
COc1ccc(C(=O)OCCCN(C)C2CN(Cc3cn(Cc4ccccc4Cl)nn3)S(=O)(=O)C2)cc1OC (configuration not stated)	.	-2	-2	-3	-2
CC(Oc1cc2oc(=O)c3c(c2cc1Cl)CCC3)C(=O)N1C[C@H]2C[C@@H](C1)c1cccc(=O)n1C2 (some centres not stated)	1	-1	-3	3	1
COc1ccc(/C=C/C(=O)Nc2cc(C)nn2-c2nc3ccccc3[nH]2)cc1	0	-1	-3	1	0
O=C(O)c1ccc(Nc2nc(-c3ccc([N+](=O)[O-])cc3)nc3ccccc23)cc1	0	-1	5.6*	1	1
SMILES	DAX1 inh-1	ssDAF12 agonist	hcDAF-12 act	hgDAF-12 ag	DAX1 inh-2
CC(C)n1nnnc1C1(C)CCSCC(=O)N1Cc1cccc(C(F)(F)F)c1 (configuration not stated)	.	-1	-2	2	-1
Fc1ccc(OCc2nc3ccccc3s2)cc1	2	1.1*	6.2*	11*	2
Cc1ccc(-c2cnn(-c3ccccc3)c2N)cc1	0	0	5	16*	3
N#Cc1cc2cc3c(cc2nc1Cl)OCCO3	-1	-1	-3	-5	3
Clc1ccccc1C1CC(c2ccccc2)=Nc2ccccc2N1 (configuration not stated)	4.8*	-1	2	8	1
CCN(CC)CCCNC(=O)c1oc(=O)c2ccccc2c1-c1ccc(C)cc1	.	-2	2	4	1
Cc1sc2c(c1C)C(=O)NC(c1ccccc1F)N2 (configuration not stated)	1	1	0	4	0
O=C(CCNc1ccc(Cc2ccncc2)cc1)c1ccc([N+](=O)[O-])cc1	0	11*	1	1	-1
O=C(CSc1nnc(-c2cccnc2)n1Cc1ccco1)Nc1ccc(Cl)cc1	.	-1	1	0	1
Nc1ccc(N=Nc2ccc(O)cc2)c(N)n1	-2	0	0	1	-2
COc1ccc(/C(C)=N/Nc2nc3ccccc3nc2C)cc1	4	1.1*	5.8*	3	0
C=CCn1c(SCC(=O)N2CCN(C(=O)OCC)CC2)nc2c([nH]c3ccccc32)c1=O	1	1	5	-1	1
C[C@@H]1ON(C)[C@H]2C[C@H]3c4cc(Nc5ccccc5)ccc4CCN3C[C@@H]12	.	-1	-2	-1	0
COc1cc2c(c(OC)c1OC)-c1ccc(SC)c(=O)cc1C(NC(=O)c1ccccc1)CC2 (configuration not stated)	-1	0	-2	-1	3.7*
O=C1CC(N2CCN(c3ccccn3)CC2)C(=O)N1c1ccc(F)cc1 (configuration not stated)	.	1.7*	0	1	0
Nn1c(SCC(=O)Nc2cccc3ccccc23)nnc1-c1n[nH]c2c1CCC2	.	-1	-2	0	-1
O=C(NCCCc1ccccc1)O[C@@H]1CC[C@@]23CCCN2C(=O)CCC[C@H]3C1	.	-2	-2	-3	.
NS(=O)(=O)c1ccc(NC(=O)c2ccc3c(c2)CCCC3)cc1	0	0	-1	3	0
COc1ccc(OC)c(NC(=O)COC(=O)CNC(=O)c2ccc(OC)c(OC)c2)c1	0	-1	-1	3	0
CCCCC(=O)N(Cc1ccccc1)c1ccccc1C(=O)Nc1cc(OC)ccc1OC	.	-1	-1	0	-1
Cc1ccc2nc(CCCc3nc4ccc(C)cc4[nH]3)[nH]c2c1	0	-1	-2	-4	-1
Cc1cccc(C(=O)Nc2ccc(N3CCN(S(C)(=O)=O)CC3)cc2)c1	0	0	0	11*	1
COc1ccccc1CNC(=O)C1CCC(CNS(=O)(=O)c2cccs2)CC1 (configuration not stated)	-1	-2	0	-2	0
O=C(Nc1ccc2nsnc2c1)NC1CCCCC1	3	0	3	12*	2
O=[N+]([O-])c1ccccc1N=NNc1ccccc1	0	1.6*	3	3	0
O=C(O)CSCC(=O)Nc1ccccn1	5.4*	-1	-2	0	1

Compound activity: PubChem, The Scripps Research Institute Molecular Screening Center
